# Assay results taken from publication PMC5540273 (PLoS ONE, 2017).
# Where two headings read alike, the source gives them in different places.
# Key:
# [1] = system: LRRK2; conditions: concentration: 1 μM, replicates: in singlicate; n = 1
# [2] = system: LTK; conditions: n = 1
# [3] = system: LYN; conditions: concentration: 1 μM, replicates: in singlicate; n = 1
# [4] = system: T1, LZK; conditions: concentration: 1 μM, replicates: in singlicate; n = 1
# T1 construct: gene MAP3K13
# [5] = system: MAK; conditions: concentration: 1 μM, replicates: in singlicate; n = 1
# [6] = system: MAP3K15; conditions: concentration: 1 μM, replicates: in singlicate; n = 1
# [7] = system: MAP3K1; conditions: concentration: 1 μM, replicates: in singlicate; n = 1
# [8] = system: MAP3K2; conditions: concentration: 1 μM, replicates: in singlicate; n = 1
# [9] = system: MAP3K3; conditions: concentration: 1 μM, replicates: in singlicate; n = 1
# [10] = system: MAP3K4; conditions: concentration: 1 μM, replicates: in singlicate; n = 1
# [11] = system: MAP4K2; conditions: concentration: 1 μM, replicates: in singlicate; n = 1
# [12] = system: MAP4K3; conditions: concentration: 1 μM, replicates: in singlicate; n = 1
# [13] = system: MAP4K4; conditions: concentration: 1 μM, replicates: in singlicate; n = 1
# [14] = system: MAP4K5; conditions: concentration: 1 μM, replicates: in singlicate; n = 1
# [15] = system: MAPKAPK2; conditions: concentration: 1 μM, replicates: in singlicate; n = 1
# [16] = system: MAPKAPK5; conditions: concentration: 1 μM, replicates: in singlicate; n = 1
# [17] = system: MARK1; conditions: concentration: 1 μM, replicates: in singlicate; n = 1
# [18] = system: MARK2; conditions: concentration: 1 μM, replicates: in singlicate; n = 1
# [19] = system: MARK3; conditions: concentration: 1 μM, replicates: in singlicate; n = 1
# [20] = system: MARK4; conditions: concentration: 1 μM, replicates: in singlicate; n = 1
# [21] = concentration: 1 μM, replicates: in singlicate
# 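Further: KINOMEscan kinase panel screen.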
smiles,measurement,setting,value
FC(F)(F)c1ccccc1-c1cc(-c2c[nH]nc2-c2ccccn2)ccn1 [GW679396],%Inh,[1],1%
same,%Inh,[2]; [21],5%
same,%Inh,[3],0%
same,%Inh,[4],11%
same,%Inh,[5],35%
same,%Inh,[6],0%
same,%Inh,[7],11%
same,%Inh,[8],0%
same,%Inh,[9],0%
same,%Inh,[10],24%
same,%Inh,[11],0%
same,%Inh,[12],0%
same,%Inh,[13],10%
same,%Inh,[14],3%
same,%Inh,[15],0%
same,%Inh,[16],8%
same,%Inh,[17],0%
same,%Inh,[18],0%
same,%Inh,[19],0%
same,%Inh,[20],12%
COc1ccc(Nc2nccc(-c3ccc(NC(=O)c4cc5cc(F)ccc5[nH]4)cc3)n2)cc1 [GSK1229496],%Inh,[1],0%
same,%Inh,[2]; [21],0%
same,%Inh,[3],0%
same,%Inh,[4],21%
same,%Inh,[5],22%
same,%Inh,[6],0%
same,%Inh,[7],0%
same,%Inh,[8],5%
same,%Inh,[9],0%
same,%Inh,[10],0%
same,%Inh,[11],0%
same,%Inh,[12],0%
same,%Inh,[13],0%
same,%Inh,[14],0%
same,%Inh,[15],0%
same,%Inh,[16],0%
same,%Inh,[17],0%
same,%Inh,[18],0%
same,%Inh,[19],0%
same,%Inh,[20],0%
Cc1ccccc1Cn1ccn2c(=O)cc(N3CCOCC3)nc12 [GSK2269905],%Inh,[1],0%
same,%Inh,[2]; [21],0%
same,%Inh,[3],0%
same,%Inh,[4],0%
same,%Inh,[5],0%
same,%Inh,[6],0%
same,%Inh,[7],2%
same,%Inh,[8],0%
same,%Inh,[9],0%
same,%Inh,[10],30%
same,%Inh,[11],0%
same,%Inh,[12],0%
same,%Inh,[13],0%
same,%Inh,[14],0%
same,%Inh,[15],19%
same,%Inh,[16],0%
same,%Inh,[17],99.2%
same,%Inh,[18],0%
same,%Inh,[19],0%
same,%Inh,[20],96.6%
Fc1ccc(-c2nn3cccc(F)c3c2-c2ccncc2)cc1 [GW475620],%Inh,[1],24%
same,%Inh,[2]; [21],8%
same,%Inh,[3],6%
same,%Inh,[4],0%
same,%Inh,[5],0%
same,%Inh,[6],0%
same,%Inh,[7],9%
same,%Inh,[8],8%
same,%Inh,[9],0%
same,%Inh,[10],0%
same,%Inh,[11],0%
same,%Inh,[12],10%
same,%Inh,[13],47%
same,%Inh,[14],24%
same,%Inh,[15],29%
same,%Inh,[16],0%
same,%Inh,[17],1%
same,%Inh,[18],0%
same,%Inh,[19],0%
same,%Inh,[20],4%
Cc1ccc(-c2nc(Nc3ccncc3)c3ccccc3n2)s1 [GSK189015],%Inh,[1],54%
same,%Inh,[2]; [21],1%
same,%Inh,[3],0%
same,%Inh,[4],0%
same,%Inh,[5],36%
same,%Inh,[6],12%
same,%Inh,[7],40%
same,%Inh,[8],0%
same,%Inh,[9],0%
same,%Inh,[10],26%
same,%Inh,[11],0%
same,%Inh,[12],19%
same,%Inh,[13],23%
same,%Inh,[14],15%
same,%Inh,[15],25%
same,%Inh,[16],0%
same,%Inh,[17],7%
same,%Inh,[18],0%
same,%Inh,[19],22%
same,%Inh,[20],13%
Cc1nccc(-c2c(-c3ccc(F)cc3)ncn2CCCN2CCOCC2)n1.Cl [SB-282975],%Inh,[1],0%
same,%Inh,[2]; [21],30%
same,%Inh,[3],9%
same,%Inh,[4],0%
same,%Inh,[5],25%
same,%Inh,[6],28%
same,%Inh,[7],20%
same,%Inh,[8],17%
same,%Inh,[9],19%
same,%Inh,[10],22%
same,%Inh,[11],0%
same,%Inh,[12],1%
same,%Inh,[13],30%
same,%Inh,[14],37%
same,%Inh,[15],0%
same,%Inh,[16],4%
same,%Inh,[17],0%
same,%Inh,[18],4%
same,%Inh,[19],7%
same,%Inh,[20],45%
COc1ccc(-c2coc3ccc(-c4nnc(C)o4)cc23)cc1,%Inh,[1],0%
same,%Inh,[2]; [21],0%
same,%Inh,[3],10%
same,%Inh,[4],0%
same,%Inh,[5],0%
same,%Inh,[6],0%
same,%Inh,[7],0%
same,%Inh,[8],0%
same,%Inh,[9],0%
same,%Inh,[10],8%
same,%Inh,[11],0%
same,%Inh,[12],0%
same,%Inh,[13],0%
same,%Inh,[14],0%
same,%Inh,[15],0%
same,%Inh,[16],0%
same,%Inh,[17],100%
same,%Inh,[18],30%
same,%Inh,[19],0%
same,%Inh,[20],100%
CN1c2ccc(-c3ccc(C(N)=O)cc3)cc2-c2[nH]ncc2S1(=O)=O,%Inh,[1],0%
same,%Inh,[2]; [21],0%
same,%Inh,[3],0%
same,%Inh,[4],0%
same,%Inh,[5],0%
same,%Inh,[6],0%
same,%Inh,[7],0%
same,%Inh,[8],21%
same,%Inh,[9],12%
same,%Inh,[10],0%
same,%Inh,[11],1%
same,%Inh,[12],6%
same,%Inh,[13],29%
same,%Inh,[14],23%
same,%Inh,[15],0%
same,%Inh,[16],0%
same,%Inh,[17],14%
same,%Inh,[18],0%
same,%Inh,[19],0%
same,%Inh,[20],27%
CS(=O)(=O)Cc1ccc(Nc2nccc(-c3c(-c4cccc(NC(=O)C5CCCCC5)c4)nn4ncccc34)n2)cc1 [GSK350559],%Inh,[1],20%
same,%Inh,[2]; 1 µM,0%
same,%Inh,[3],16%
same,%Inh,[4],0%
same,%Inh,[5],0%
same,%Inh,[6],38%
same,%Inh,[7],30%
same,%Inh,[8],15%
same,%Inh,[9],19%
same,%Inh,[10],11%
same,%Inh,[11],36%
same,%Inh,[12],0%
same,%Inh,[13],0%
same,%Inh,[14],10%
same,%Inh,[15],0%
same,%Inh,[16],39%
same,%Inh,[17],37%
same,%Inh,[18],0%
same,%Inh,[19],0%
same,%Inh,[20],5%
COc1ccc(CSc2nnc(-c3ccc4ncsc4c3)o2)cc1C(F)(F)F,%Inh,[1],0%
same,%Inh,[2]; [21],0%
same,%Inh,[3],0%
same,%Inh,[4],0%
same,%Inh,[5],0%
same,%Inh,[6],0%
same,%Inh,[7],0%
same,%Inh,[8],0%
same,%Inh,[9],0%
same,%Inh,[10],7%
same,%Inh,[11],0%
same,%Inh,[12],0%
same,%Inh,[13],0%
same,%Inh,[14],0%
same,%Inh,[15],0%
same,%Inh,[16],0%
same,%Inh,[17],0%
same,%Inh,[18],24%
same,%Inh,[19],0%
same,%Inh,[20],2%
